Data on five molecules can be found in PubChem BioAssay (EPA / NIEHS).

For orientation: AC50 means the concentration at which the activity in the assay is half-maximal.

Experiment [1] is described as follows: BSK_hDFCGF_SRB: Viability Assessment in the BioMAP Diversity Plus: hDFCGF Assay (AID 2283061).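 Further: cells exposed to compound for 24 h before the read.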 The following applies: primary human foreskin fibroblasts. Put shortly:
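Readout is SRB absorbance at 560 nm, reflecting total protein in parallel cultures of human foreskin fibroblasts harvested 24 h after chemical dosing. Activity was fitted bidirectionally relative to DMSO.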

Read-out in experiment [2]: TIMP metallopeptidase inhibitor 1 (TIMP1), TIMP1 (gene 7076)
As to the kind of experiment: BSK_hDFCGF_TIMP1: BioMAP Diversity Plus: hDFCGF Assay for TIMP metallopeptidase inhibitor 1 (TIMP1) Biomarker Activity (AID 2283062). Particulars: primary human foreskin fibroblasts; actives raise or lower the signal. A digest of the protocol:
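Human skin fibroblasts (primary), hDFCGF system; compound exposure 24 h; TIMP-1 by ELISA; bidirectional fit vs DMSO negative control; overt cytotoxicity by SRB in parallel wells.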

Read-out in experiment [3]: Monokine induced gamma interferon (MIG), CXCL9 (gene 4283)
The experiment is described as follows: BSK_hDFCGF_MIG: BioMAP Diversity Plus: hDFCGF Assay for Monokine induced gamma interferon (MIG) Biomarker Activity (AID 2283063). The following applies: primary human foreskin fibroblasts; actives raise or lower the signal. Put shortly:
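Chemicals were added to primary human foreskin fibroblast cultures, which were sampled 24 h later. MIG levels were then quantified by ELISA and responses fitted in both directions relative to DMSO.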

Read-out in experiment [4]: Matrix Metallopeptidase 1 (MMP1), MMP1 (gene 4312)
As to the kind of experiment: BSK_hDFCGF_MMP1: BioMAP Diversity Plus: hDFCGF Assay for Matrix Metallopeptidase 1 (MMP1) Biomarker Activity (AID 2283064). The following applies: primary human foreskin fibroblasts; actives raise or lower the signal. A digest of the protocol: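 hDFCGF primary fibroblasts (human foreskin); chemical added; 24 h; MMP1 by ELISA; bidirectional fit vs DMSO.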

Read-out in experiment [5]: Plasminogen activator inhibitor-1 (PAI1), SERPINE1 (gene 5054)
The experiment is described as follows: BSK_hDFCGF_PAI1: BioMAP Diversity Plus: hDFCGF Assay for Plasminogen activator inhibitor-1 (PAI1) Biomarker Activity (AID 2283066). Particulars: primary human foreskin fibroblasts; actives raise or lower the signal. A digest of the protocol:
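Human foreskin fibroblasts in the hDFCGF system were dosed with compound for 24 h; PAI-1 was quantified by ELISA. Bidirectional curve fitting used DMSO as negative control and baseline.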

Read-out in experiment [6]: Intercellular Adhesion Molecule 1 (ICAM1), ICAM1 (gene 3383)
As to the kind of experiment: BSK_KF3CT_ICAM1: BioMAP Diversity Plus: KF3CT Assay for Intercellular Adhesion Molecule 1 (ICAM1) Biomarker Activity (AID 2283067). Particulars: primary human keratinocytes with fibroblasts; actives raise or lower the signal. Put shortly:
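ICAM-1 levels are measured by ELISA 24 h after dosing a primary human co-culture of keratinocytes and foreskin fibroblasts. Activity in either direction is fitted relative to DMSO vehicle.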

Read-out in experiment [7]: Interferon-gamma inducible Protein 10 (IP10), CXCL10 (gene 3627)
As to the kind of experiment: BSK_KF3CT_IP10: BioMAP Diversity Plus: KF3CT Assay for Interferon-gamma inducible Protein 10 (IP10) Biomarker Activity (AID 2283068). Particulars: primary human keratinocytes with fibroblasts; actives raise or lower the signal. A digest of the protocol: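 In a primary skin co-culture of keratinocytes and fibroblasts, IP-10 is quantified by ELISA at 24 h after dosing. SRB staining of parallel wells monitors overt toxicity. Curves are fitted both directions against DMSO.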

The nature of experiment [8]: BSK_KF3CT_SRB: Viability Assessment in the BioMAP Diversity Plus: KF3CT Assay (AID 2283069).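 Further: total protein by sulforhodamine B staining as a cytotoxicity measure; read 24 h after compound addition; fitted for both signal gain and loss against DMSO baseline.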 The following applies: primary human keratinocytes with fibroblasts. Put shortly:
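Keratinocytes co-cultured with foreskin fibroblasts (human primary); chemical added, 24 h; fix 10% TCA, stain 0.1% SRB, A560. Bidirectional fit vs DMSO.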

Read-out in experiment [9]: Interleukin-1 alpha (IL1a), IL1A (gene 3552)
As to the kind of experiment: BSK_KF3CT_IL1a: BioMAP Diversity Plus: KF3CT Assay for Interleukin-1 alpha (IL1a) Biomarker Activity (AID 2283070). The following applies: primary human keratinocytes with fibroblasts; actives raise or lower the signal. A digest of the protocol: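 Chemicals were dosed onto co-cultured human keratinocytes and foreskin fibroblasts, IL-1a was quantified by ELISA at 24 h, and activity was fitted in both directions relative to DMSO controls.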

Read-out in experiment [10]: TIMP metallopeptidase inhibitor 2 (TIMP2), TIMP2 (gene 7077)
The experiment is described as follows: BSK_KF3CT_TIMP2: BioMAP Diversity Plus: KF3CT Assay for TIMP metallopeptidase inhibitor 2 (TIMP2) Biomarker Activity (AID 2283071). The following applies: primary human keratinocytes with fibroblasts; actives raise or lower the signal. Put shortly: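 Human primary keratinocyte/foreskin fibroblast co-culture dosed with chemical and sampled at 24 h. TIMP-2 levels quantified by ELISA; bidirectional fitting against DMSO negative control as baseline.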

Read-out in experiment [11]: Transforming growth factor beta 1 (TGFb1), TGFB1 (gene 7040)
As to the kind of experiment: BSK_KF3CT_TGFb1: BioMAP Diversity Plus: KF3CT Assay for Transforming growth factor beta 1 (TGFb1) Biomarker Activity (AID 2283072). Particulars: primary human keratinocytes with fibroblasts; actives raise or lower the signal. Put shortly:
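Human keratinocyte plus foreskin fibroblast primary co-culture, dosed with chemical for 24 h. TGF-b1 quantified by ELISA. Activity fitted bidirectionally against DMSO negative control as baseline.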

Read-out in experiment [12]: Matrix Metallopeptidase 9 (MMP9), MMP9 (gene 4318)
As to the kind of experiment: BSK_KF3CT_MMP9: BioMAP Diversity Plus: KF3CT Assay for Matrix Metallopeptidase 9 (MMP9) Biomarker Activity (AID 2283074).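 On AC50: MMP9 protein level quantified by ELISA in the co-culture.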 The following applies: primary human keratinocytes with fibroblasts; actives raise or lower the signal. Put shortly: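 Human keratinocyte/foreskin fibroblast co-culture; compound added; 24 h; MMP-9 by ELISA; bidirectional fit vs DMSO baseline.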

Read-out in experiment [13]: urokinase plasminogen activator (uPA), PLAU (gene 5328)
The experiment is described as follows: BSK_KF3CT_uPA: BioMAP Diversity Plus: KF3CT Assay for urokinase plasminogen activator (uPA) Biomarker Activity (AID 2283075). Particulars: primary human keratinocytes with fibroblasts; actives raise or lower the signal. A digest of the protocol: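 ELISA readout of uPA, analyzed for signal gain or loss relative to DMSO, from a human primary keratinocyte–foreskin fibroblast co-culture measured 24 h after chemical treatment.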

Read-out in experiment [14]: CD40, CD40 (gene 958)
As to the kind of experiment: BSK_LPS_CD40: BioMAP Diversity Plus: LPS Assay for CD40 Biomarker Activity (AID 2283076). Particulars: primary human HUVEC with PBMC; actives raise or lower the signal. A digest of the protocol:
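Cells were dosed, incubated 24 h, then assayed for CD40 by ELISA. Gain or loss of signal was analysed relative to DMSO controls. The culture paired human umbilical vein endothelium with peripheral blood mononuclear cells.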

Read-out in experiment [15]: E-selectin (Homo sapiens) (UniProt P16581)
The experiment is described as follows: BSK_LPS_Eselectin: BioMAP Diversity Plus: LPS Assay for Eselectin Biomarker Activity (AID 2283077). The following applies: primary human HUVEC with PBMC; actives raise or lower the signal. Put shortly: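 Primary human vascular co-culture (endothelium plus PBMC) was dosed with chemical, then E-selectin quantified by ELISA at 24 h. Endpoint values derive from bidirectional curve fitting relative to DMSO.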

Read-out in experiment [16]: Interleukin-8 (IL8), CXCL8 (gene 3576)
The experiment is described as follows: BSK_LPS_IL8: BioMAP Diversity Plus: LPS Assay for Interleukin-8 (IL8) Biomarker Activity (AID 2283078). Particulars: primary human HUVEC with PBMC; actives raise or lower the signal. Put shortly:
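Readout is IL-8 by ELISA, taken 24 h after compounds were added to LPS-stimulated endothelial/PBMC co-cultures. Both increases and decreases relative to DMSO control were scored through bidirectional fitting.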

Experiment [17] in a line: BSK_LPS_SRB: Viability Assessment in the BioMAP Diversity Plus: LPS Assay (AID 2283079).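 Further: total protein by sulforhodamine B absorbance as a cytotoxicity measure; measured one day after compound addition; fitted in both directions against DMSO so loss or gain of signal counts.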 Particulars: primary human HUVEC with PBMC. Put shortly: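 Readout is SRB absorbance at 560 nm (0.1% stain, TCA-fixed parallel cultures) as a total-protein cytotoxicity measure. Cells: primary human umbilical vein endothelium plus peripheral blood mononuclear cells, 24 h after chemical exposure; DMSO served as baseline.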

Read-out in experiment [18]: Interleukin-1 alpha (IL1a), IL1A (gene 3552)
The experiment is described as follows: BSK_LPS_IL1a: BioMAP Diversity Plus: LPS Assay for Interleukin-1 alpha (IL1a) Biomarker Activity (AID 2283080). The following applies: primary human HUVEC with PBMC; actives raise or lower the signal. Put shortly:
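ELISA read-out of IL-1 alpha from a human primary vascular co-culture (endothelium plus PBMC) under LPS, sampled 24 hours post-dosing. Activity was fitted in both directions relative to DMSO controls.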

Calls of active or inactive are those of the source. How the source made its calls: active means hit-call score of the fitted dose curve at least 0.9, where 1 is the maximum; inactive means score below 0.9.

Sequence of E-selectin (Homo sapiens) (P16581 whole entry, looked up): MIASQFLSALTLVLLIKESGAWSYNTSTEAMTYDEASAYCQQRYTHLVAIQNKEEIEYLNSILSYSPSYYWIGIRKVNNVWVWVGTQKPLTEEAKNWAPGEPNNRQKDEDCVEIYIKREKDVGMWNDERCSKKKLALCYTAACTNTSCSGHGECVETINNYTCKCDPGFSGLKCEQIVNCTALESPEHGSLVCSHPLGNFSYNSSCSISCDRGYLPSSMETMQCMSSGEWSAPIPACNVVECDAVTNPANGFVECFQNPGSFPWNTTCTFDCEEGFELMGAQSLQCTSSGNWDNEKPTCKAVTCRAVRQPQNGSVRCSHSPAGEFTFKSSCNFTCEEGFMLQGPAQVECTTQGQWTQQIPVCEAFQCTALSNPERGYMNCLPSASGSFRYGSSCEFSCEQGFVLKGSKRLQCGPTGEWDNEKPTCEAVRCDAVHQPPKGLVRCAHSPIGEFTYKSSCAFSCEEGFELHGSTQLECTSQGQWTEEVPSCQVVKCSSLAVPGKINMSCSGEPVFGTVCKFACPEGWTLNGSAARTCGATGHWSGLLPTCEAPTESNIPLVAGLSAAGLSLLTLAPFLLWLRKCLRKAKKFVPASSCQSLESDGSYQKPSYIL

As for `CCOCCOC(C)=O`, the result in experiment [1], in [2], in experiment [3], in experiment [4], in [5] and in [6] was inactive. Also, the result in experiment [7], in experiment [8], in experiment [9], in [10], in experiment [11] and in [12] was inactive. The result in experiment [13], in experiment [14], in experiment [15], in experiment [16], in [17] and in experiment [18] was inactive.

In the case of `CC(c1ccc(O)cc1)(c1ccc(O)cc1)c1ccc(O)cc1`, the AC50 in experiment [1] was 29.2 µM (active); in [3] it was 23.8 µM (active); in experiment [4], 39.2 µM (active); in experiment [5], 20.5 µM (active); in experiment [6], 20 µM (active); in experiment [7], 22.3 µM (active). Also, the AC50 in experiment [8] was 29.9 µM (active); in experiment [10], 13.1 µM (active); in [11], 11.4 µM (active); in experiment [12] it was 25.2 µM (active); in [13], 20 µM (active); in experiment [14] it was 20 µM (active). Further, the AC50 in experiment [15] is 32.7 µM (active); in experiment [17], 23.9 µM (active). The result in [2], in experiment [9], in experiment [16] and in [18] was inactive.

Take `Nc1ccc(-c2ccc(N)cc2)cc1`: the result in experiment [1], in experiment [2], in experiment [3], in experiment [4], in [5] and in experiment [6] was inactive. For the same molecule, the outcome in experiment [7], in [8], in [9], in [10], in [11] and in experiment [12] was inactive. For the same molecule, the outcome in experiment [13], in experiment [14], in [15], in experiment [16], in experiment [17] and in experiment [18] was inactive.

`CC#Cc1cc(C)nc(Nc2ccccc2)n1`: the outcome in experiment [1], in [2], in [3], in experiment [4], in [5] and in experiment [6] was inactive. For the same molecule, the outcome in experiment [7], in experiment [8], in experiment [9], in experiment [10], in experiment [11] and in experiment [12] was inactive. In addition, the outcome in experiment [13], in experiment [14], in [15], in [16], in experiment [17] and in [18] was inactive.

Regarding `CCSC(=O)N(CC)C1CCCCC1`, the result in experiment [1], in experiment [2], in [3], in experiment [4], in experiment [5] and in [6] was inactive. For the same molecule, the result in [7], in experiment [8], in [9], in experiment [10], in experiment [11] and in [12] was inactive. Moreover, the result in [13], in [14], in [15], in experiment [16], in experiment [17] and in experiment [18] was inactive.
